Assays:
[1] = target: High affinity nerve growth factor receptor (Homo sapiens) (UniProt P04629); conditions: at 1 µM;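 also: each value is the mean percent inhibition of TRKA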
[2] = target: BDNF/NT-3 growth factors receptor (Homo sapiens) (UniProt Q16620); conditions: at 0.1 µM
[3] = target: BDNF/NT-3 growth factors receptor (Homo sapiens) (UniProt Q16620); conditions: at 1 µM
[4] = target: NT-3 growth factor receptor (Homo sapiens) (UniProt Q16288); conditions: at 0.1 µM
[5] = target: NT-3 growth factor receptor (Homo sapiens) (UniProt Q16288); conditions: at 1 µM
[6] = target: T1, Tyrosine-protein kinase TXK (Homo sapiens) (UniProt P42681); conditions: at 0.1 µM
T1 sequence (whole entry): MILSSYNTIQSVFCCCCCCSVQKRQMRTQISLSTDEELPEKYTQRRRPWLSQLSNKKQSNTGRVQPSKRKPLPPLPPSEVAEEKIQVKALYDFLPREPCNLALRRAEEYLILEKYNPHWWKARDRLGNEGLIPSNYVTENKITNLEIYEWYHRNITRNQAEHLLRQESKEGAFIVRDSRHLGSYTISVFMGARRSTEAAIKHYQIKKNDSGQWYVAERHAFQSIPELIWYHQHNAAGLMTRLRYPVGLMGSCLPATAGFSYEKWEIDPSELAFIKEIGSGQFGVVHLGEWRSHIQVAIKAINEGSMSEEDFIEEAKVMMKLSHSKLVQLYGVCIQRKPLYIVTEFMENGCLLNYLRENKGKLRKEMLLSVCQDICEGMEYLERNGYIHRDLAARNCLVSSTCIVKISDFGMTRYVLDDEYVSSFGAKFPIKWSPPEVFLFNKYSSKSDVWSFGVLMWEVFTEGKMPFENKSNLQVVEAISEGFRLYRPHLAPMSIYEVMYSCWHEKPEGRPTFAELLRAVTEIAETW

[7] = target: T1, Tyrosine-protein kinase TXK (Homo sapiens); conditions: at 1 µM
[8] = target: Non-receptor tyrosine-protein kinase TYK2 (Homo sapiens) (UniProt P29597); conditions: at 0.1 µM;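 also: each value is a mean of the inhibition readings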
[9] = target: T2, Dual specificity protein kinase TTK (Homo sapiens) (UniProt P33981); conditions: at 1 µM;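 also: reported figures are mean TTK inhibition at 1 µM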
T2 sequence (whole entry): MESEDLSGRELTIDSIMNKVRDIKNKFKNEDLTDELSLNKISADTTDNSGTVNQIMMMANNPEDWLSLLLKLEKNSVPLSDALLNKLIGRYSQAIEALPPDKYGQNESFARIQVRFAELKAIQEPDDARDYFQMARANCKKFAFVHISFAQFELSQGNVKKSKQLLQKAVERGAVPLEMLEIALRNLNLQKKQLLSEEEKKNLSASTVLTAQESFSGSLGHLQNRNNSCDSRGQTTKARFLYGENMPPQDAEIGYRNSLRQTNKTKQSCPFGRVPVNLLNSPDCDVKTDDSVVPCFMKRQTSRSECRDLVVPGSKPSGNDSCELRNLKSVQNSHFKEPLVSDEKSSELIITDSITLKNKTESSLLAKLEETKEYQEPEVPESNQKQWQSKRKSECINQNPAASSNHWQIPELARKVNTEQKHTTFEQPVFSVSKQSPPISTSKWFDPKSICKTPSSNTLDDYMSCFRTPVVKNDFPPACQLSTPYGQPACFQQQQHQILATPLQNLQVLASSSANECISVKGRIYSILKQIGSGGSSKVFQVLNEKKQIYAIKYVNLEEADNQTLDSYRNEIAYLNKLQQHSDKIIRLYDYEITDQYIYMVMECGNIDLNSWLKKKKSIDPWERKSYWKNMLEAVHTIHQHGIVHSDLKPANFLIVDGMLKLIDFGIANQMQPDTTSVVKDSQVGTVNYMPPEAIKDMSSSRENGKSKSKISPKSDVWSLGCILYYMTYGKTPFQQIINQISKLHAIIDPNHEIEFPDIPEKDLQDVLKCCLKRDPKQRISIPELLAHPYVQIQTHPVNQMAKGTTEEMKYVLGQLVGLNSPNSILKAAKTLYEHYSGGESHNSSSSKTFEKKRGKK

[10] = target: T3, Aurora kinase A (Homo sapiens) (UniProt O14965); conditions: at 0.1 µM
T3 sequence (whole entry): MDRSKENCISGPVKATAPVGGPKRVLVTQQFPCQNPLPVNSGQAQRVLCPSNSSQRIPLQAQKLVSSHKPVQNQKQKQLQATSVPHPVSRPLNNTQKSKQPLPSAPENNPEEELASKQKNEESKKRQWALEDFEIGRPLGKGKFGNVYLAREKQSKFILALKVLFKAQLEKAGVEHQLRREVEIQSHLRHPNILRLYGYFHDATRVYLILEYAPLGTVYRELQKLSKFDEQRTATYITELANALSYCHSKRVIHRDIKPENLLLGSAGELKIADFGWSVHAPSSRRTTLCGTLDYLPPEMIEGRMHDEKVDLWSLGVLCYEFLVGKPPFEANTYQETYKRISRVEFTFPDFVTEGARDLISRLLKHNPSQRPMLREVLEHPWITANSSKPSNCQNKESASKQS

[11] = target: T3, Aurora kinase A (Homo sapiens); conditions: at 1 µM
[12] = target: Aurora kinase B (Homo sapiens) (UniProt Q96GD4); conditions: at 0.1 µM
[13] = target: Aurora kinase B (Homo sapiens) (UniProt Q96GD4); conditions: at 1 µM
[14] = target: T4, Aurora kinase C (Homo sapiens) (UniProt Q9UQB9); conditions: at 0.1 µM
T4 sequence (whole entry): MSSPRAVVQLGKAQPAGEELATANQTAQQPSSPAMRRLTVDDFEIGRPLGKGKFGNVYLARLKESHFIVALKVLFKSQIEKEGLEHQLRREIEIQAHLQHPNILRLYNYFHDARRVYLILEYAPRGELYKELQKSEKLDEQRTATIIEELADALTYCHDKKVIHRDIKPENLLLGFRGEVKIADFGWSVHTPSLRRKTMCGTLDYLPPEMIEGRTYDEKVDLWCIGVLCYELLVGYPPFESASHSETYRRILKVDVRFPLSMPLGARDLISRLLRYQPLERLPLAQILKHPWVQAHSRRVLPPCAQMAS

[15] = target: T4, Aurora kinase C (Homo sapiens); conditions: at 1 µM
[16] = target: Serine/threonine-protein kinase 10 (Homo sapiens) (UniProt O94804); conditions: at 0.1 µM
[17] = target: Serine/threonine-protein kinase 10 (Homo sapiens) (UniProt O94804); conditions: at 1 µM
[18] = target: T5, Mitogen-activated protein kinase kinase kinase kinase 2 (Homo sapiens) (UniProt Q12851); conditions: at 0.1 µM
T5 sequence (whole entry): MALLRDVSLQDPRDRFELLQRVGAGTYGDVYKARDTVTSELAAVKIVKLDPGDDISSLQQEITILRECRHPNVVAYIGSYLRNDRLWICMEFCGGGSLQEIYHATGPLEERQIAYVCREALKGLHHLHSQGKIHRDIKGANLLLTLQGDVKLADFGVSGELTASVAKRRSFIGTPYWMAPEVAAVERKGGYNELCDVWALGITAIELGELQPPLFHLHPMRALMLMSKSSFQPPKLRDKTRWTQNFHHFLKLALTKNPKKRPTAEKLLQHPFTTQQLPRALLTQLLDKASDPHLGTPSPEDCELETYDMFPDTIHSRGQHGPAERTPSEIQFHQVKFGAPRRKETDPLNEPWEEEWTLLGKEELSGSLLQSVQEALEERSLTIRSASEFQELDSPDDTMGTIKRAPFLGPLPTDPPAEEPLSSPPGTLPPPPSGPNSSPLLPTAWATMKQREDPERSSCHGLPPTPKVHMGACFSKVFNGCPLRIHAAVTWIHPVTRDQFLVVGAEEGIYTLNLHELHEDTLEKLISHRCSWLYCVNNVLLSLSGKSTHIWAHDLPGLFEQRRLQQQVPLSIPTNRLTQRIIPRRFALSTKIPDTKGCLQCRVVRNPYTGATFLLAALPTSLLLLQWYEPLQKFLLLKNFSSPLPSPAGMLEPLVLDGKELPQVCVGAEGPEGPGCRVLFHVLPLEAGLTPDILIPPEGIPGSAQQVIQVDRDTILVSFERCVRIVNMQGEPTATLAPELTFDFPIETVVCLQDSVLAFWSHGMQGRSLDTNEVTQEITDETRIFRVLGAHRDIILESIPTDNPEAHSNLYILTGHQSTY

[19] = target: T5, Mitogen-activated protein kinase kinase kinase kinase 2 (Homo sapiens); conditions: at 1 µM
[20] = target: Mitogen-activated protein kinase kinase kinase kinase 4 (Homo sapiens) (UniProt O95819); conditions: at 0.1 µM
Mitogen-activated protein kinase kinase kinase kinase 4 (Homo sapiens), sequence (O95819 2-1239 limits assumed): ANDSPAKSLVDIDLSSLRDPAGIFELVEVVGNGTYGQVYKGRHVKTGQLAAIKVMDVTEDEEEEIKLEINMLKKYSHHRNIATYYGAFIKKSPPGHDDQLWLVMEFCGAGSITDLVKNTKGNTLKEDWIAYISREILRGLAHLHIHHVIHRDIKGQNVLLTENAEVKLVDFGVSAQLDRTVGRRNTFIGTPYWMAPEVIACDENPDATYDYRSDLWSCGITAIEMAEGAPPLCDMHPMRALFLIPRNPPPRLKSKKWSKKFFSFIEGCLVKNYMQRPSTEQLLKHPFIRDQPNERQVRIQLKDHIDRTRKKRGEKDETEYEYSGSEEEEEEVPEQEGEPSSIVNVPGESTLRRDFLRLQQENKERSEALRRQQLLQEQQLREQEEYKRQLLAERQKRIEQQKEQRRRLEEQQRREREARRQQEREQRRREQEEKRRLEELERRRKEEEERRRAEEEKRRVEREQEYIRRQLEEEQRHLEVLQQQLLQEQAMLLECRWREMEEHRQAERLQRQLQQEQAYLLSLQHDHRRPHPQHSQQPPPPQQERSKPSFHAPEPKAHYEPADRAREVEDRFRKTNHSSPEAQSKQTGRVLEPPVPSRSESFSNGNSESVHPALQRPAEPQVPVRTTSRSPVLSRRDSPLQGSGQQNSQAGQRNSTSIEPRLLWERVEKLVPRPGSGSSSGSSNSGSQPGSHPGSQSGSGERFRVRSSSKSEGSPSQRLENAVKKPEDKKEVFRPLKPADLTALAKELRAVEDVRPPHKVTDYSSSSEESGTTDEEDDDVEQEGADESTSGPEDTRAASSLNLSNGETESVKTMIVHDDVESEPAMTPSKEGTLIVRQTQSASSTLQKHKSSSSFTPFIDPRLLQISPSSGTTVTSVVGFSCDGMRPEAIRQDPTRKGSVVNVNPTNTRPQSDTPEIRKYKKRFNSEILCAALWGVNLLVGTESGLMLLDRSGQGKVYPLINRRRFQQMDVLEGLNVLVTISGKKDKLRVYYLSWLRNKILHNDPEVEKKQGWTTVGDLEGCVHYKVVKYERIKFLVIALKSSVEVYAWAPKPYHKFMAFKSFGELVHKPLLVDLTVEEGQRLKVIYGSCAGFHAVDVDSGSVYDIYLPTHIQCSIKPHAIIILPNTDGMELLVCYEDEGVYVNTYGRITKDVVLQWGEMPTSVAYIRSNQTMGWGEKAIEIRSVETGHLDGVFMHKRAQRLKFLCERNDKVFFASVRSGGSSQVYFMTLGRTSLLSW

Serine/threonine-protein kinase 10 (Homo sapiens), sequence (O94804 whole entry, looked up): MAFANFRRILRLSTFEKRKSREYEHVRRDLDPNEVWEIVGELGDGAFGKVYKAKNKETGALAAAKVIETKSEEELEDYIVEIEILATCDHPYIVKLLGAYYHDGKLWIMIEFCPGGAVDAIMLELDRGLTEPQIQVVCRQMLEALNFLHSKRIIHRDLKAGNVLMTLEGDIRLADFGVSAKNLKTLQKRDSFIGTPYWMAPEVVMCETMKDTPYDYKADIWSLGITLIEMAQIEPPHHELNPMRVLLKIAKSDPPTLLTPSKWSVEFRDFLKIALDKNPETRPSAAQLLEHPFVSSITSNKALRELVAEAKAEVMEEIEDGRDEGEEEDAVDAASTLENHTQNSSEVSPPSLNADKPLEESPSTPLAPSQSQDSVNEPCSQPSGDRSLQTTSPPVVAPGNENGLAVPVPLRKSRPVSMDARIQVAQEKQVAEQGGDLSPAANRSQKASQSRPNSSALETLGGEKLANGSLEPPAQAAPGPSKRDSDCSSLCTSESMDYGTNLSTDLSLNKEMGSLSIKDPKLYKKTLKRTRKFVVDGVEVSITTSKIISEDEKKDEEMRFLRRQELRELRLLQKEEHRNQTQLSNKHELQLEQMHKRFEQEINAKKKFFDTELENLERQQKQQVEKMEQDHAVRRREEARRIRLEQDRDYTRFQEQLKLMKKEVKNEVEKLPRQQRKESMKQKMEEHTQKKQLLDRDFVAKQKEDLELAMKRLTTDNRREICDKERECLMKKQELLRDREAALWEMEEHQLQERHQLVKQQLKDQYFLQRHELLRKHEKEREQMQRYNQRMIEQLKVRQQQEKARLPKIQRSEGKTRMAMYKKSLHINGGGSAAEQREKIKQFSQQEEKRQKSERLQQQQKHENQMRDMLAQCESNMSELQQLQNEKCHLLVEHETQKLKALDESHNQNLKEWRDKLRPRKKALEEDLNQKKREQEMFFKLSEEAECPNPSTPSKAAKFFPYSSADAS
NT-3 growth factor receptor (Homo sapiens), sequence (Q16288 32-839 limits assumed): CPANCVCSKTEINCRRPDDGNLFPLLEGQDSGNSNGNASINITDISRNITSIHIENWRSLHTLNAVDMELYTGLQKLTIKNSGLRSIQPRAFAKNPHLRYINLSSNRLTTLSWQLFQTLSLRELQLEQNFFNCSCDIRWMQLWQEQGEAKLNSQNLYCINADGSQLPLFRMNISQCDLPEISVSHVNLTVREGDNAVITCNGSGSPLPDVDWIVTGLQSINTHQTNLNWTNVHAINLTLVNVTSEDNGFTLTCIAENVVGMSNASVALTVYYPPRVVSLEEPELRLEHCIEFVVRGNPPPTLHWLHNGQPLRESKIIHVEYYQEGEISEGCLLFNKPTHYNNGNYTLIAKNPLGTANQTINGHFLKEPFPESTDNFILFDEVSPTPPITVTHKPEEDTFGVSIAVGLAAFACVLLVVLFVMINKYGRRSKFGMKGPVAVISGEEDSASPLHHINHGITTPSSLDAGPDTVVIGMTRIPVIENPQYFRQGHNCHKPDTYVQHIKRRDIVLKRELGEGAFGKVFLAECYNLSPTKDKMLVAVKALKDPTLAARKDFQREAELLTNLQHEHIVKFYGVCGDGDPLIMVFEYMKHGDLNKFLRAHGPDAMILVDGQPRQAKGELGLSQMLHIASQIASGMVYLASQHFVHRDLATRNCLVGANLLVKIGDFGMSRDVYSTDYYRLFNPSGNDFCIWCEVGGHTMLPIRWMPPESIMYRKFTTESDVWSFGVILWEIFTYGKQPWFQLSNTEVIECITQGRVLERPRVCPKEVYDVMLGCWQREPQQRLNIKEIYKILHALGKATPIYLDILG
Non-receptor tyrosine-protein kinase TYK2 (Homo sapiens), sequence (P29597 whole entry): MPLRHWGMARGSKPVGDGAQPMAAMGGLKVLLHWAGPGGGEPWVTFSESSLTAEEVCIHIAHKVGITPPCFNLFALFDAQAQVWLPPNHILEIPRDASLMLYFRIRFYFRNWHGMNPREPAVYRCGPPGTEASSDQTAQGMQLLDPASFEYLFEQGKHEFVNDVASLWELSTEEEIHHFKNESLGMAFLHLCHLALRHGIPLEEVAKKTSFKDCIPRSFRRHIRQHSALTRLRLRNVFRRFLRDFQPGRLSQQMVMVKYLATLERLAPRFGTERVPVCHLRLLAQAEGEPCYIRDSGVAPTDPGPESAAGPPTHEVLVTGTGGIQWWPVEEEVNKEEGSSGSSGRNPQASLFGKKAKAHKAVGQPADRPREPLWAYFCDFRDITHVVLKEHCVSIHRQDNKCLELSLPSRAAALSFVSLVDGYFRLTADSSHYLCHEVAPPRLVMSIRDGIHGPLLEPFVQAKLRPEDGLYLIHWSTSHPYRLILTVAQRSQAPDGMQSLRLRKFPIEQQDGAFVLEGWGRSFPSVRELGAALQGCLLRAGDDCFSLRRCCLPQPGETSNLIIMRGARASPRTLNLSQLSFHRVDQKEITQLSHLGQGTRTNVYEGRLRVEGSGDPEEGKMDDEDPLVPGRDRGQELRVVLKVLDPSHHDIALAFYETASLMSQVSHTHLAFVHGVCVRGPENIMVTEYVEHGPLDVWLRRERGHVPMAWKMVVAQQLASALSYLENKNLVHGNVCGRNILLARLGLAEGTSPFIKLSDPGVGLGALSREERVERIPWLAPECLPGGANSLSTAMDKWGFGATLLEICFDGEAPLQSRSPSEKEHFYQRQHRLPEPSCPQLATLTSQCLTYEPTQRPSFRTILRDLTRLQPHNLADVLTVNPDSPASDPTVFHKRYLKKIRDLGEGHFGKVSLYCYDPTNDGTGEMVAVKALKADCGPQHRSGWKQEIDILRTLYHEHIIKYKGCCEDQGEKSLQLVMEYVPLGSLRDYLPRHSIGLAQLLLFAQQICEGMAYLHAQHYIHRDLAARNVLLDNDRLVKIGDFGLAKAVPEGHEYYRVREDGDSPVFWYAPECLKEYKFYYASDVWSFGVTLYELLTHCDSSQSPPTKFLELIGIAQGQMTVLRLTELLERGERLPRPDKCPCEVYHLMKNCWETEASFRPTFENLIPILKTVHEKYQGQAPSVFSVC
High affinity nerve growth factor receptor (Homo sapiens), sequence (P04629 33-796 limits assumed): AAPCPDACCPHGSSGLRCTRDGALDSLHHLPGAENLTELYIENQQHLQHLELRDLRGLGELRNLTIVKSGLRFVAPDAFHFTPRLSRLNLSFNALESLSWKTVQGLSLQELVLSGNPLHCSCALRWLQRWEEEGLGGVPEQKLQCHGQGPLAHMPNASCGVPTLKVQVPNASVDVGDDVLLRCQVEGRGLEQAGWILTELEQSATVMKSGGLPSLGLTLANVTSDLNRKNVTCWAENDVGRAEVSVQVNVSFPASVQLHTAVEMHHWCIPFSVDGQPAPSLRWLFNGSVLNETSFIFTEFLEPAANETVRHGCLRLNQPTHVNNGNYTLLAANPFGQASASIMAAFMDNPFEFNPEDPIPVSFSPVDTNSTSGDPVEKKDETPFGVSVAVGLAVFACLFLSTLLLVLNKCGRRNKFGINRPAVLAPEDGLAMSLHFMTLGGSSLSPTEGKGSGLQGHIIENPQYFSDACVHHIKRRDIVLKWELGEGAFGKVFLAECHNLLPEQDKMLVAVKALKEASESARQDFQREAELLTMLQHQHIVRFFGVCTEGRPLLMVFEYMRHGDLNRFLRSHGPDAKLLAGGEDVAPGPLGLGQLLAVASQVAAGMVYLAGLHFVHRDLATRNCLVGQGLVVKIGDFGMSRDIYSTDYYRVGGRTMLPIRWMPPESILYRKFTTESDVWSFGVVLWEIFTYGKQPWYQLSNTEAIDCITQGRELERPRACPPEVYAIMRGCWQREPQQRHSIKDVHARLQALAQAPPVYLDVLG

| SMILES | inhibition [1] [%] | inhibition [2] [%] | inhibition [3] [%] | inhibition [4] [%] | inhibition [5] [%] | inhibition [6] [%] | inhibition [7] [%] | inhibition [8] [%] | inhibition [9] [%] | inhibition [10] [%] | inhibition [11] [%] | inhibition [12] [%] | inhibition [13] [%] | inhibition [14] [%] | inhibition [15] [%] | inhibition [16] [%] | inhibition [17] [%] | inhibition [18] [%] | inhibition [19] [%] | inhibition [20] [%] |
| --- | --- | --- | --- | --- | --- | --- | --- | --- | --- | --- | --- | --- | --- | --- | --- | --- | --- | --- | --- | --- |
| OCc1ccc(-c2nc(-c3ccccn3)c(-c3ccc4c(c3)OCO4)[nH]2)cc1 | 3.45 | 3.16 | 1 | 4.37 | 3 | 6.42 | 12.5 | -1.9 | 9.01 | 4.4 | 11 | 6.24 | 11.7 | 3.67 | 12.5 | 6.01 | 4.97 | 1.15 | 2.87 | 5.21 |
| COc1cc2ncn(-c3cc(OCc4ccccc4S(C)(=O)=O)c(C#N)s3)c2cc1OC | 18.8 | 15 | 57.2 | 12.9 | 56.1 | 10.8 | 42.5 | -7.35 | 11.1 | 12.4 | 77.2 | 28.2 | 73.6 | 17.7 | 93.8 | 35.5 | 71.7 | 8.65 | 41.3 | 57.5 |
| COc1cccc(-n2nc(C)c3c(N/N=C(\C)c4ccncc4)ncnc32)c1 | 2.57 | -1.2 | 0.69 | -2.28 | -0.38 | 3.18 | 2.67 | 0.67 | 2.24 | 1.27 | 0.79 | 2.73 | 3.95 | 0.6 | 4.15 | 0.54 | 3.61 | -0.39 | 0.32 | 1.37 |
| CN1CCN(C(=O)c2ccc(NC(=O)Nc3ccc(N(C)c4ccnc(Nc5ccc(CS(C)(=O)=O)cc5)n4)cc3)cc2)CC1 | 51 | 5.61 | 31.5 | 9.24 | 36.9 | 33.8 | 70.1 | -4.74 | 8.24 | 84.3 | 85.9 | 68.5 | 72.8 | 88.4 | 95.3 | 26.3 | 67.7 | 4.67 | 32.7 | 13 |
| C[C@@H](Oc1cc(-n2cnc3ccc(OCC4CCN(C)CC4)cc32)sc1C(N)=O)c1ccccc1C(F)(F)F | 0.72 | -0.51 | 1.01 | -0.61 | 0.64 | -1.27 | 1.35 | 2.67 | 1.44 | -0.53 | -0.47 | -2.46 | 2.14 | -1.94 | 0.8 | 64.5 | 90.5 | 1.86 | 12.1 | -0.3 |
| O=C1Nc2ccc(-c3cccnc3)cc2C1=Cc1cc(Br)c(O)c(Br)c1 | 12.8 | 2.93 | 12.2 | 4.91 | 24.1 | 2.22 | 6.14 | 0.81 | 7.48 | 15.5 | 88.3 | 4.87 | 16 | 2.6 | 31.7 | 3.55 | 3.51 | 1.24 | 2.93 | 69.3 |

From ChEMBL document CHEMBL1961873, “Compounds: GSK PKIS; Assays: Nanosyn kinase panel” (2012)
